{
  "source": "paper PMC12136788",
  "binders": {"B1": {"name": "12329608_12331292_3055_3pUTR_ENSMUSG00000032625_ENSMUST00000046121|mouse|control|control (ssRNA)", "RNA": "GGGAGUUCUACAGUCCGACGAUCGAGGGUACAAAUGAGAGUUUUUACAUUUUUCCUUCUUUUUACUUUUCCCAACAAUAGCACGCUUUCUGGUCCUAACUGCACCGCAGUCUCCGUUGCAUGAAGAAAACUUGGACCAGCUGGCAACAGAGGAUUGAGCAUCA"}, "B2": {"name": "chr7:28421298:28421299:+_ENSMUSG00000004056_ENSMUST00000051356|mus_hu|FALSE|FALSE (ssRNA)", "RNA": "GGGAGUUCUACAGUCCGACGAUCCAUCAUCUCGUACAUGACCACACCCAGCCCCCACCAGUCCACGGCCCGGCCAUAGUCAUUGUCCUCCAGCACCUCAGGCGCCAGGUACUCCGGGGUCCCACAGAAGGUUUUCAUGGUGGCCAACAGAGGAUUGAGCAUCA"}, "B3": {"name": "chr7:151048522:151048523:+_ENSG00000013374_ENST00000566856|hu_mus|hu_hu_hu_mus_True|48_108 (ssRNA)", "RNA": "GGGAGUUCUACAGUCCGACGAUCCUGCUUCUUAUUUAUUACGAUCUUGAUGUAAUUUUCUUGAAAUCCGAAAGUUUCAGCUAUUUGGGACCUCAGUUCUCUACCAGUGACAUGCAAGCGGGUCUCCAACAAGCUUUUCUUAUCCAACAGAGGAUUGAGCAUCA"}, "B4": {"name": "chr7:52357369:52357370:-_ENSMUSG00000003420_ENSMUST00000003512|mus_hu|FALSE|FALSE (ssRNA)", "RNA": "GGGAGUUCUACAGUCCGACGAUCGUGCUCCCGCAGGCGGUGCGGGCAGGAGAAUAGCAGGAAGGUGAGCUCCUUGUUGGCCGCCUUGUCCUGCUGCUGCCACCGCUGACUGAUAGCCAGGGCCUCGGGCCAGUCCCCACCCCACAACAGAGGAUUGAGCAUCA"}, "B5": {"name": "chr5:132440482:132440483:+_ENSG00000170606_ENST00000304858|hu_hu|FALSE|FALSE (ssRNA)", "RNA": "GGGAGUUCUACAGUCCGACGAUCUUAAAGCAUAAUUAGAGCUCCUGCCAUGUAAGUCAUAAUGAAAAGUCUGCUGGAUAGCUAGAGCUGUAGCUAUAGCUCAACUUUCCAAAACAAACUUAUUCUUGUAGACACAUGGUUAAACAACAGAGGAUUGAGCAUCA"}, "B6": {"name": "chr8:101271117:101271118:-_ENSG00000034677_ENST00000519449|hu_mus|motif|central (ssRNA)", "RNA": "GGGAGUUCUACAGUCCGACGAUCGCAAUCACUGGAGCCGUGACUACAGGACGUUCUCAUGCUUUCUAAGUCUGAGCAGCGGAAUUCAGAAAAAUGACUGGAGUGGGAAUCUGCUACAGACGGCAUGCUGUCACUGAGGGAUGGCAACAGAGGAUUGAGCAUCA"}},
  "note": "Over roughly 24,000 sequences, “enrichment r” has its median near 0.99; the highest 2% begin near 3.7. Not all results are given here.",
  "data": [
    {"biological_target": "T1, UNK ZnF1-3 (human, UniProt Q9C0B0 31-174)", "T1 sequence": "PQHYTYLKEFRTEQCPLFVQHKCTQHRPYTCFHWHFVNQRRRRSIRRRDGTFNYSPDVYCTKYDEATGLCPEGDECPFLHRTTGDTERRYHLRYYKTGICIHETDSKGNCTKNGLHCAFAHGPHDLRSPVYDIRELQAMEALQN", "test": "nsRBNS (natural sequence RNA bind-n-seq); RBNS binding buffer (assumed for nsRBNS): 25 mM Tris pH 7.5, 150 mM KCl, 3 mM MgCl2, 0.01% Triton X-100, 500 ug/ml BSA, 20 U/ml SUPERase-In, 4 C; UNK is unkempt and MSI1 is Musashi-1; names of the RNAs are library labels; protein concentration not given here; high values mean tight binding", "units": {"binding signal": "enrichment R"}, "values": [
      {"binder": "B1", "binding signal": 0.4},
      {"binder": "B2", "binding signal": 1.8},
      {"binder": "B3", "binding signal": 0.712},
      {"binder": "B4", "binding signal": 0.754},
      {"binder": "B5", "binding signal": 0.424},
      {"binder": "B6", "binding signal": 1.45}
    ]}
  ]
}
